High-throughput results as filed in PubChem BioAssay.
The list is not random: actives were taken first. Their share in the collection is about 8.2%.
KB-V1 MDR tox: kills drug-selected multidrug resistant KB-V1 cells; KB-V1 MDR cells viability, CellTiter-Glo, 72 h; Potency, µM (doses to about 46.1 µM), usual class: cytotoxic; actives 3.4% (n = 400,000); further: nearly all actives have a fitted effect of over 60% in size
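Luminescent ATP read-out (CellTiter-Glo, 10 min) measures survival of drug-selected KB-V1 MDR cells after 72 h, 37 degrees C compound exposure. Medium: phenol-red-free DMEM, 10% FBS. Values from fitted concentration-response curves.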
MCF10A rereplic: inducers of DNA re-replication in MCF 10A breast cells; MCF 10A DNA re-replication, Hoechst nuclear intensity, 48 h; Potency, µM (doses to about 46.1 µM), hits mostly activators; actives 2.9% (n = 350,000); AID 624296; further: nearly all actives have a fitted effect of over 50% in size
ELG1 DNA repair: blocks ELG1-dependent DNA repair in HEK293T cells. HEK293T ELG1-luciferase reporter, luminescence, 16 h; DNA damage induced by 5-fluorouridine. Potency, µM (titrated, usually from 46.1 µM), most hits filed as inhibitors. actives 2.3% (n = 330,000). AID 504467; further: nearly all actives have a fitted effect of over 55% in size
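Cells (2,000 per well) received 5-fluorouridine plus test compound or DMSO and were incubated 16 hr at 37 °C, 5% CO2. Luciferase activity was read by luminescence 30 min after ONE-Glo addition; signal suppression marked inhibition of damage-induced ELG1 function.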
SW480 rerep: inducers of DNA re-replication in SW480 colon cancer cells | actives 1.8% (n = 340,000) | SW480 DNA re-replication, Hoechst DNA content imaging, 48 h | Potency, µM (titrated, usually from 46.1 µM), most hits filed as activators; further: nearly all actives have a fitted effect of over 55% in size
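DNA re-replication was detected as more nuclei of elevated Hoechst intensity after 48 hr exposure to compound (23 nL pinned per well of 250 cells).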
KB-3-1 cytotox: KB-3-1 parental cell cytotoxicity; KB-3-1 viability, CellTiter-Glo ATP luminescence, 72 h; Potency, µM (highest dose often 46.1 µM), hits mostly cytotoxic; actives 1.4% (n = 400,000); further: nearly all actives have a fitted effect of over 60% in size
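Here the drug-naive KB-3-1 line serves as comparator for MDR sub-line selectivity; cells received compound titrations, 72 h at 37 °C, then CellTiter-Glo readout.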
A number is an active result; – = inactive; ? = inconclusive; · = not tested or not shown; ! = not confirmed by another sample; [ ] = remark or other dose. The call rests on the fitted dose curve; in most records, active means well fitted curve in the direction sought with a large enough effect; inconclusive means small, poorly fitted or top-dose-only effect, or another doubt; inactive means no such curve, though single readings can be large; an effect the other way counts as inactive or inconclusive.

SMILES	KB-V1 MDR tox	MCF10A rereplic	ELG1 DNA repair	SW480 rerep	KB-3-1 cytotox
NC(=O)[C@H]1CC2(CC(c3cccc(NC(=O)COc4ccc(Cl)cc4)c3)=NO2)CN1C(=O)c1ccccc1C(=O)c1ccccc1 (stereo partly specified)	–	?	?	–	21µM
CCCCNCc1ccc(OCc2ccc(Cl)nc2)c(OC)c1	–	?	–	–	–
CCOC(=O)CC(=O)CSc1nc(-c2cccnc2)ccc1C#N	–	–	?	–	–
Cc1ccc(C)c(Cn2nnc3c(=O)[nH]c(C4CCN(C(=O)c5cccs5)CC4)nc32)c1	–	?	?	–	–
CCOc1ccccc1-c1nc(-c2cc3ccc(C)cc3[nH]c2=O)no1	?	?	?	–	–
CCCC1=C/C(=C/c2ccc(-c3ccccc3OC)o2)C(=O)O1	–	10.3µM	–	23.1µM	–
COc1ccc(-c2nc(NC(=O)C3CC(=O)N(c4ccc5c(c4)OCCO5)C3)sc2C)cc1 (stereo unspecified)	?	3.26µM	–	4.11µM	13µM!
Cc1ccc(S(=O)(=O)Cc2sc3ccccc3[n+]2C)cc1	21µM	–	–	–	–
Cc1nn2c(NCc3ccccn3)cc(C(C)(C)C)nc2c1-c1ccccc1	–	2.6µM	?	2.9µM	?
COc1cc(C(=O)Nc2ccc(Br)cc2C(=O)c2cc(OC)c(OC)c(OC)c2)cc(OC)c1OC	?	21µM	?	16µM	?
O=c1c(-c2ccc(F)cc2)coc2cc(O)ccc12	–	–	?	–	–
Clc1ccc(/C=C\c2nccc3c2[nH]c2ccccc23)cc1	?	2.6µM	–	9.2µM	–
CN1CCN(S(=O)(=O)c2ccc(-c3ccc(Cl)cc3)cc2)CC1	13µM	?	–	–	–
CCN(CC)S(=O)(=O)c1ccc(N2CCOCC2)c(NC(=O)c2sccc2C)c1	–	?	18µM	–	–
CCc1nc2ccccc2n1Cc1ccccc1OC	14.6µM	–	–	–	?
CCOC(=O)CCc1c(C)nc2cc(-c3cc(OC)cc(OC)c3)[nH]n2c1=O	–	·	·	·	–
COc1ccc(NC(=O)C(Cl)=C(Cl)Cl)cn1	?	21µM	–	?	?
COc1ccccc1-c1cc2nc(-c3ccccc3)cc(N3CCN(C(=O)c4ccco4)CC3)n2n1	?	·	·	·	16µM
Cc1sc2ncnc(NCC(C)(C)N3CCOCC3)c2c1C	4.1µM	–	?	–	?
CCC(Sc1nc(C)cc(C)n1)C(=O)Nc1nccs1 (stereo unspecified)	–	–	18µM	?	–
O=C(NCc1cccc(Cl)c1)c1ccc(S(=O)(=O)N2CCCCC2)cc1	–	·	·	·	–
O=C(COc1ccc2ccccc2c1Br)N1CCN(c2ccccn2)CC1	23µM	–	?	?	?
Cc1ccc(N2N=C(c3ccc(F)cc3)CC2c2ccco2)cc1 (stereo unspecified)	–	5.8µM	–	?	–
CCOc1ccc(NC(=O)CCN2CCN(c3ccccc3F)CC2)cc1	?	?	?	18µM	?
CCOC(=O)c1ccccc1NC(=O)Cn1cnc2c(cnn2-c2ccccc2)c1=O	–	–	–	–	–
SMILES	KB-V1 MDR tox	MCF10A rereplic	ELG1 DNA repair	SW480 rerep	KB-3-1 cytotox
CCCCCCn1c(=O)n2n(c1=O)C[C@]1(OC(=O)NCC3CCCCC3)CN(S(=O)(=O)c3ccc(C)cc3)C[C@]1(O)C2	–	·	·	·	?
COc1ccc(-n2nc(C(=O)NCC(=O)Nc3cc(OC)c(OC)c(OC)c3)c3ccccc3c2=O)cc1OC	–	–	2.31µM	–	–
COc1ccc(CNC(=O)C2CC(c3cccc([N+](=O)[O-])c3)=NO2)cc1 (stereo unspecified)	–	9.2µM	?	–	–
Nc1cc(S(=O)(=O)Nc2ccccc2Cl)ccc1N1CCOCC1	–	–	?	–	?
Cc1ccc(OCCCNC2CCCC2)cc1	–	–	–	–	–
CCOc1ccc(C(C)C)cc1S(=O)(=O)Nc1ccc(Cl)cn1	–	–	–	–	–
O=C(Nc1ccc(N2CCCCCC2)cc1)c1cccc(S(=O)(=O)N2CCOCC2)c1	?	?	–	–	?
COc1ccccc1-n1c(=O)oc2ccc(Cl)cc2c1=O	?	6.5µM	–	–	?
Cc1cc(C)n(CCNC(=O)c2cc(COc3ccc4ncccc4c3)on2)n1	–	–	?	–	?
CCOC(=O)c1cnc2cc(C)nn2c1C	–	–	–	–	–
O=C(Nc1ccc(Nc2ccccc2)cc1)c1cc([N+](=O)[O-])ccc1Cl	–	–	?	–	–
COC(=O)c1sccc1N/N=C/c1ccc(OC)c(OC)c1OC	?	23.1µM	?	–	–
COc1cccc2c(=O)c3ccoc3n(C)c12	–	–	–	–	–
Cn1cccc1C(=O)Nc1ccc(Cl)c(S(=O)(=O)N2CCCCC2)c1	21µM	–	?	–	?
CCN(CC)S(=O)(=O)c1c(OC)cc(C)c(Cl)c1C	–	–	?	1.16µM	–
Cc1cc(C)c(C)c(S(=O)(=O)NC(C)C(=O)O)c1C (stereo unspecified)	–	–	–	–	–
O=C(NC1CCCc2ccccc21)C1CCN(S(=O)(=O)c2cccc(C(F)(F)F)c2)CC1 (stereo unspecified)	23µM	–	?	?	–
COC(=O)C(NC(=O)c1ccccc1Cl)(Nc1ncc(S(=O)(=O)c2ccc([N+](=O)[O-])cc2)s1)C(F)(F)F (stereo unspecified)	13µM	?	–	?	?
NS(=O)(=O)c1ccc(NC(=S)Nc2ccn(Cc3cccc4ccccc34)n2)cc1	?	–	21µM	?	?
CC(C)c1ccc(/C=N/NC(=O)c2cccc(Cl)c2)cc1	8.2µM	5.8µM	?	?	13µM
CCn1c(CC(=O)Nc2ccccc2F)nnc1SCC(=O)NC1=NCCS1	–	·	·	·	–
O=C(NCc1cccnc1)c1cccc(S(=O)(=O)Nc2cccc(Cl)c2)c1	·	–	–	–	·
CCNc1ccccc(C(=O)/C=C/c2ccc3c(c2)OCO3)c1=O	–	?	–	–	–
NC(=S)N/N=C/c1ccc(C(F)(F)F)cc1	5.8µM	?	–	·	23µM
Nc1ccc2nn(-c3ccc(F)cc3)nc2c1	–	18.4µM	?	?	–
CN(CC(=O)Nc1ccc(S(=O)(=O)N2CCCC2)cc1)CC(=O)Nc1ccc(F)c(F)c1F	?	–	?	–	–
C[C@H](CO)N1C[C@H](C)[C@@H](CN(C)S(=O)(=O)c2cn(C)cn2)Oc2ccc(NC(=O)Cn3cnnn3)cc2C1=O	–	–	–	–	–
